Most compounds without a hit are left out; they make up all but 11% or so of the library.
VDR inh: Inhibitors of the vitamin D receptor (VDR): qHTS. VDR-SRC2-3 peptide fluorescence polarization, 2 h. 400,000 compounds, 0.93% hits. Potency, µM, without a hit: max response, negative = inhibition, usual class: inhibitors. Vitamin D3 receptor (Homo sapiens), P11473. AID 504847, 2011; also: % is scaled to controls: 0 for no effect and ±100 for the full control effect
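After 23 nl compound addition and a short centrifugation, plates sat for 2 hours at ambient temperature; polarization of fluorescence then indicated loss of VDR binding to peptide SRC2-3.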
BAZ2B block: qHTS Assay for Inhibitors of BAZ2B. Bromodomain adjacent to zinc finger domain protein 2B (Homo sapiens), Q9UIF8. AlphaScreen BAZ2B-H3K14Ac peptide displacement. Potency, µM (top dose mostly 114 µM), without a hit: at the highest dose activity change, negative = inhibition, actives largely listed as inhibitors. 360,000 compounds, 4.4% hits. AID 504333, 2011; also: % is scaled to controls: 0 for no effect and ±100 for the full control effect; nearly all actives have a fitted effect of over 60% in size
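Compounds, titrated to a top concentration of 110 uM, were incubated 30 min at room temperature with preformed BAZ2B/acetyl-K14 H3 peptide complex (50 nM each). Proximity signal was measured by AlphaScreen after 20 min with beads.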
G9a block: qHTS Assay for Inhibitors of Histone Lysine Methyltransferase G9a | Histone-lysine N-methyltransferase EHMT2 (Homo sapiens), Q96KQ7 | G9a H3K9 monomethylation, AlphaScreen, 2 h | Potency, µM (highest dose often 102 µM), inactives show at the top dose activity, negative = inhibition, usual class: inhibitors | 350,000 compounds, 8.8% hits | AID 504332, 2011; also: % is scaled to controls: 0 for no effect and ±100 for the full control effect; nearly all actives have a fitted effect of over 75% in size
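Methyltransferase reactions run at room temperature for 2 h (20 nM enzyme, 500 nM biotin-H3K9 peptide, 20 uM SAM) after a 15 min compound preincubation; product detected by AlphaScreen beads and anti-H3K9me1 antibody.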
HP1b chromo inh: HTS for Inhibitors of HP1-beta Chromodomain Interactions with Methylated Histone Tails; Chromobox protein homolog 1 (Homo sapiens), P83916; AlphaScreen HP1-beta / biotin-H3K9me3 peptide binding; Potency, µM (highest dose often 114 µM), for inactives: at the top dose activity change, negative = inhibition, hits mostly inhibitors; 390,000 compounds, 0.56% hits; also: nearly all actives have a fitted effect of over 70% in size
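Compound inhibition of the preformed complex between 50 nM HP1-beta and 50 nM biotinylated H3K9me3 peptide was read by AlphaScreen. Buffer was PBS pH 7.4 with 0.01% Tween-20. Incubations ran 30 min at room temperature, with 10 ug/mL donor/acceptor beads.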
PLK1 PBD block: qHTS for Inhibitors of PLK1-PDB (polo-like kinase 1 - polo-box domain): Primary Screen; 360,000 compounds, 2.8% hits; Plk1 PBD binding of FITC phosphopeptide, fluorescence polarization; Potency, µM, for the others: max response, negative = inhibition, actives largely listed as inhibitors; also: series mostly up to about 57 µM; % is scaled to controls: 0 for no effect and ±100 for the full control effect; nearly all actives have a fitted effect of over 65% in size
JMJD2A Tudor: qHTS Assay for Inhibitors of JMJD2A-Tudor Domain; Lysine-specific demethylase 4A (Homo sapiens), O75164; AlphaScreen JMJD2A-Tudor / H3K4me3 peptide binding; Potency, µM (highest dose often 114 µM), for the others: at the highest dose activity change, negative = inhibition, hits mostly inhibitors; 390,000 compounds, 4.4% hits; AID 504339, 2011; also: % is scaled to controls: 0 for no effect and ±100 for the full control effect; nearly all actives have a fitted effect of over 50% in size
Target sequence (O75164 whole entry, looked up, the tested form may be a part): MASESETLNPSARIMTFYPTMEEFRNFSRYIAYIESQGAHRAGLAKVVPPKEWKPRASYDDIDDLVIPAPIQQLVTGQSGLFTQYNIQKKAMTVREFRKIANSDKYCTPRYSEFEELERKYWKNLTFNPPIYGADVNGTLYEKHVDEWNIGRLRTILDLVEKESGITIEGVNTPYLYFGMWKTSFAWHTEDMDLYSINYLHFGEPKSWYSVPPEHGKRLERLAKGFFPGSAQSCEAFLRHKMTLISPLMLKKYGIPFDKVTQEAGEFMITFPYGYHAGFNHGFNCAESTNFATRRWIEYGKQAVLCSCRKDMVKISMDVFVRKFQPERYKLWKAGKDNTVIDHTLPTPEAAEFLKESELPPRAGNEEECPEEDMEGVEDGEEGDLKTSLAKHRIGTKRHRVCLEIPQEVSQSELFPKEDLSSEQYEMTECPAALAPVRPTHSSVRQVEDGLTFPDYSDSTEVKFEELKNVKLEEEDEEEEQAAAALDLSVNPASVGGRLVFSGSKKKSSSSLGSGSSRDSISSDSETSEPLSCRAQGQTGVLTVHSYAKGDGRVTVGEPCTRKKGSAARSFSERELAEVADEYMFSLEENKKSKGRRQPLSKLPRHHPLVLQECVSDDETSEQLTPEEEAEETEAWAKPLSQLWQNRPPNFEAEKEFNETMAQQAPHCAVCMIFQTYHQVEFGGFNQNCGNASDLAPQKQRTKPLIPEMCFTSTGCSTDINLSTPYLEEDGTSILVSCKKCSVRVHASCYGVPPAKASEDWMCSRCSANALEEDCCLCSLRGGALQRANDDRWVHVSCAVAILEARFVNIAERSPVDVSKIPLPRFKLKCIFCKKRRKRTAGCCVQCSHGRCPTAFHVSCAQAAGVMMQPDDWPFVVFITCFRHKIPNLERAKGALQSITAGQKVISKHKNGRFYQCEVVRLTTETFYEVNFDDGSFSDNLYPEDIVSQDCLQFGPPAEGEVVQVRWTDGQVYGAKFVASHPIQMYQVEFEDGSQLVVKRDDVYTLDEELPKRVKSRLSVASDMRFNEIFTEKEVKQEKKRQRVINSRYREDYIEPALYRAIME
Starred values were filed as active, the others as inactive; ? = inconclusive; nt = no result given; [ ] = dose if it differs, or a comment. Calls follow the shape of the dose curve; as a rule, active = well fitted curve in the direction sought with a large enough effect; inconclusive = small, poorly fitted or top-dose-only effect, or another doubt; inactive = no such curve, though single readings can be large; an effect the other way counts as inactive or inconclusive. Potency is read from the fitted curve at half-maximal effect.

SMILES | VDR inh | BAZ2B block | G9a block | HP1b chromo inh | PLK1 PBD block | JMJD2A Tudor
CNC1=CN(O)C(c2ccccc2)=c2cc(Cl)ccc2=N1 | ? | nt | -30.2%[2.33 µM] | nt | nt | nt
CC1(C(=O)O)CCCC2(C)c3cc(O)ccc3CCC12 (centres undefined) | 6.1% | nt | nt | 8.1% | -17.2% | -21.1%
Fc1ccc(C(OCCN2CCN(CCCc3ccccc3)CC2)c2ccc(F)cc2)cc1 | -9.4% | nt | ? | -20.9% | nt | 50.1µM*
COc1ccc2[nH]c(C)c(CCNCc3cc(OC)c(OC)c(OC)c3)c2c1 | 7.8% | 79.4µM* | 22.4µM* | ? | -5.0% | 2.82µM*
O=C(NCc1ccccc1)Oc1cccc(Cl)c1 | 3.4% | 6.1% | 4.6%[59 µM] | 6.0% | 8.44µM* | -17.5%
COC(=O)C1=C(c2ccc(F)cc2OCc2ccccc2)C[C@@H]2CC[C@H]1N2C(=O)NCc1cccc(F)c1 | ? | 1.8% | 4.4%[0.501 µM] | 7.0% | 21.2µM* | ?
O=C1NC(=O)N(Cc2ccco2)C(=O)/C1=C/c1cccn1CCOc1ccccc1Cl | ? | 44.7µM* | ? | 24.7% | ? | -24.8%
CCCN[C@@H]1CCc2c(OC)cccc2[C@@H]1C | -3.4% | nt | -1.3%[59 µM] | nt | nt | nt
N#CC(O[C@@H]1OC(COC2OC(CO)C(O)C(O)[C@@H]2O)C(O)C(O)C1O)c1ccccc1 (some centres undefined) | -1.7% | nt | -38.3%[2.33 µM] | nt | nt | nt
c1ccc(CCCN2CCN(CCOC(c3ccccc3)c3ccccc3)CC2)cc1 | ? | nt | 10µM* | 4.4% | ? | 56.2µM*
CN1CCC(c2c[nH]c3ccccc23)C1 (centres undefined) | -8.9% | -27.1% | -39.2%[59 µM] | 12.8% | -16.3% | -15.5%
COc1ccc2[nH]c(C)c(CCN3CCC(=O)C(C)C3C)c2c1 (centres undefined) | -18.7% | ? | ? | 14.4% | -1.0% | ?
Cc1[nH]n(-c2ccccc2)c(=O)c1C(c1ccc([N+](=O)[O-])cc1)c1c(C)[nH]n(-c2ccccc2)c1=O | ? | 39.8µM* | 11.2µM* | 35.5µM* | 7.52µM* | 17.8µM*
COC(=O)c1cn(S(=O)(=O)c2ccccc2)c2ccccc12 | -7.5% | 18.7% | ? | 56.3% | -5.8% | 40.6%
CCc1ccc(NC(=O)CN2C(=O)C3(SCC(=O)N3c3ccc(F)c(F)c3)c3ccccc32)cc1 (centres undefined) | 10.9% | 3.6%[57.1 µM] | ? | 15.9% | nt | -31.4%
O=c1[nH]c(O)c(N=Nc2cccc(S(=O)(=O)N3CCOCC3)c2)c(=O)[nH]1 | 5.3% | -18.3% | 0.1% | 61.2% | -6.6% | 5.9%
C[C@]12CCC(=O)C(O)=C1CC[C@@H]1[C@H]3CCC(=O)[C@@]3(C)CC[C@@H]12 | -16.7% | nt | -35.0%[2.33 µM] | nt | nt | nt
O=C(c1cccc(Cl)c1)C1CCCN(Cc2cccc3cnccc23)C1 (centres undefined) | 1.7% | ? | ? | ? | ? | 44.7µM*
CC(C)C[C@H](NC(=O)[C@H](Cc1ccccc1)NC(=O)CNC(=O)[C@@H](NC(=O)[C@@H](N)Cc1ccc(O)cc1)[C@H](C)O)C(=O)N[C@H](C(=O)O)[C@H](C)O | -0.4% | nt | 33.0%[59 µM] | nt | nt | nt
C[N+]1([O-])[C@H]2CC[C@H]1CC(OC(=O)[C@@H](CO)c1ccccc1)C2 (some centres undefined) | 0.6% | nt | 10.2%[59 µM] | nt | nt | nt
Cn1sc(Cl)cc1=O | -9.5% | nt | -26.8%[12.7 µM] | nt | nt | nt
CN1C(=O)NC(=O)/C(=C/c2ccc(C(=O)O)cc2)C1=O | ? | -16.7% | -42.0% | 43.1% | 11.9µM* | -11.0%[11.4 µM]
N[C@@H](Cn1cc(I)c(=O)[nH]c1=O)C(=O)O | -4.3% | nt | 35.5µM* | nt | nt | nt
COc1ccccc1CN1CCN(C(=O)COc2cccc(C)c2)CC1 | -2.3% | 50.1µM* | ? | ? | -7.1% | 31.6µM*
COC(=O)c1ccc(NS(=O)(=O)NC(=O)c2cn(C)c3ccccc23)cc1 | -8.0% | ? | 79.4µM* | 12.1%[57 µM] | 3.6% | -12.8%
SMILES | VDR inh | BAZ2B block | G9a block | HP1b chromo inh | PLK1 PBD block | JMJD2A Tudor
CCCCSP(=O)(SCCCC)SCCCC | -2.9% | nt | nt | nt | nt | nt
CC1(C)C2C[C@@H](O)[C@]3(C)C(CC[C@@]4(C)[C@H](c5ccoc5)C[C@H]5O[C@]543)[C@@]2(C)[C@@H](O)C[C@H]1O (some centres undefined) | -5.0% | nt | nt | nt | nt | nt
N=C1/C(=C\c2ccc(OC(=O)c3ccccc3Cl)cc2)C(=O)N=C2SC(N3CCOCC3)=NN12 | ? | 44.7µM* | 5.7% | -12.1% | 29.9µM* | 50.1µM*
Cc1ccc2c(c1)CC1(CN2C)C(=O)NC(=O)N(CCc2ccccc2)C1=O (centres undefined) | -9.2% | -3.9% | 7.94µM* | 47.3% | -20.5% | 2.1%
COc1ccc(N2C(=O)NC(=O)/C(=C/c3ccc4c(c3)Cc3ccccc3-4)C2=O)cc1 | nt | 35.5µM* | 3.55µM* | nt | nt | nt
C/C(=C/C=C/[C@@H](C)C(=O)O)[C@H]1CN[C@H](C(=O)O)[C@H]1CC(=O)O | ? | -1.6% | ? | 20.9% | -8.3% | 56.2µM*
O=C1CC(O)(CF)CCO1 (centres undefined) | 0.8% | nt | nt | nt | nt | nt
O=C(O)Cn1cc(/C=C2\C(=O)NC(=O)N(c3ccc(Br)cc3)C2=O)c2ccccc21 | ? | -4.0% | 56.2µM* | 9.0%[57 µM] | 2.99µM* | -9.2%
Cc1ccc2nc3sc(=O)sc3nc2c1 | 8.91µM* | nt | nt | nt | nt | nt
COC(=O)[C@@H]1[C@@H]2C[C@H]3c4[nH]c5cc(OC)ccc5c4CCN3C[C@@H]2C[C@H](OC(=O)/C=C\c2cc(OC)c(OC)c(OC)c2)[C@H]1OC | 5.5% | nt | ? | nt | nt | nt
O=C(N/N=C/c1c(O)n(Cc2ccco2)c(=O)[nH]c1=O)c1ccccc1O | -9.3% | ? | ? | 7.5% | 0.0% | 79.4µM*
O=C(O)c1ccccc1N=Nc1c(O)[nH]c(=O)[nH]c1=O | 11.6% | -14.9% | ? | 37.3% | 1.4% | -13.0%
Cn1cccc1/C=C1/C(=O)NC(=O)N(Cc2ccc(F)cc2)C1=O | -15.4% | 44.7µM* | 39.8µM* | 10.2% | ? | -32.2%
[S]=[Sb][S][Sb]=[S] | 12.2% | nt | -27.5%[12.7 µM] | nt | nt | nt
CCN1C(=O)C(=Cc2cc(C)n(C3CC3)c2C)C(=O)N(CC)C1=S | 6.1% | -0.6% | 50.1µM* | 27.0% | 9.5% | -21.9%
N#CSCC(=O)N1c2ccccc2CCc2ccccc21 | ? | -6.5% | ? | 44.1% | 10.6µM* | -9.3%

Assay outcomes (PubChem)
